From PubChem BioAssay (Tox21)
Records with an inconclusive call do not appear. A number with no mark means an inactive call. Calls of active or inactive are those of the source. Calls come from the whole dose curve; as a rule, active = well fitted curve in the direction sought with a large enough effect in the repeat runs; inconclusive = weak or mixed curves; inactive = no such curve, though single readings can be large; an effect the other way counts as inactive or inconclusive.
% is set by controls: 0 for no effect and ±100 for the full control effect.

Experiment: qHTS assay to identify small molecule antagonists of the TGF-beta/Smad signaling pathway - cell viability counter screen (AID 1346824); note: nearly all actives have a fitted effect of over 50% in size
Details: SBE-bla HEK293T viability, CellTiter-Glo luminescence; series mostly up to 76.8 µM
Procedure, shortened: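 SBE-bla HEK 293T cells were plated overnight at 37 C, then given compounds in DMSO plus TGF-beta1 (added as 0.25 ng/mL solution) for 5 hr. After the bla read, CellTiter-Glo was added to the same wells and luminescence read after 30 min at room temperature.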
With `Nc1nc(Cl)nc2c1ncn2[C@@H]1O[C@H](CO)[C@@H](O)[C@@H]1F` the outcome was “inactive”. For `CN1Cc2cc(C(=O)N3CCC(C4CCNCC4)CC3)ccc2N[C@@H](CC(=O)O)C1=O`, the outcome was “inactive”. With `O=C(NCCCN1CCOCC1)c1ccc(Cl)cc1` the outcome was “inactive”. With `COc1cc2[nH]c(=O)[nH]c(=O)c2cc1OC` the outcome was “inactive”. For `C=CC(=O)NCOCC(C)C`, the outcome was “inactive”. For `CC(C)(CCl)c1ccccc1`, the outcome was “inactive”. For `CC(=O)Nc1ccccc1C`, the outcome was “inactive”. For `CC(CCO)CCc1ccccc1` (stereo not drawn), the outcome was “inactive”. In the case of `CC#N`, the outcome is reported as “inactive”. With `CN1CCCN=C1/C=C/c1cccs1` the outcome was “inactive”. For `COC(=O)c1cc(S(N)(=O)=O)ccc1OC`, the outcome was “inactive”. With `CO[C@H]1O[C@H](CO)[C@@H](O)[C@H](O)[C@H]1O` the outcome was “inactive”. With `CCCCN(CCCC)C(=S)SSC(=S)N(CCCC)CCCC` the outcome was “inactive”. With `COC(=O)c1cc(Cl)ccc1NS(=O)(=O)C(F)(F)F` the outcome was “inactive”. For `CC1(C)C(=O)N(Br)C(=O)N1Cl`, the outcome was “inactive”. For `N#C[C@@H]1C[C@@H]2C[C@@H]2N1C(=O)[C@@H](N)C12CC3CC(CC(O)(C3)C1)C2`, the outcome was “inactive”. With `CC(CCc1ccc2c(c1)OCO2)NN` (stereo not drawn) the outcome was “inactive”. With `Cc1nc2ccccc2s1` the outcome was “inactive”. In the case of `Nc1ccc(S(=O)(=O)O)c(N)c1`, the outcome is reported as “inactive”. With `NC(=O)Nc1ccc(Cl)cc1` the outcome was “inactive”. For `O=Cc1c(Cl)cccc1Cl`, the outcome was “inactive”. With `CO[Si](C)(OC)OC` the outcome was “inactive”. In the case of `O=S1OCCO1`, the outcome is reported as “inactive”. In the case of `CCCOC(=O)c1ccc(N)cc1`, the outcome is reported as “inactive”. For `O=C(O)Cc1ccc(-c2ccccc2)cc1`, the outcome was “inactive”. In the case of `OCC1CC=CCC1` (stereo not drawn), the outcome is reported as “inactive”. `C=CCCCCCCCCCCCCCCCC` showed a viability change, negative = cytotoxic of 2.26% [at 6.97 µM]. With `C=CCOC(=O)/C=C\C(=O)OCC=C` the outcome was “inactive”. In the case of `Cc1oncc1C(=O)Nc1ccc(C(F)(F)F)cc1`, the outcome is reported as “inactive”. With `CC(C)CCCCCOC(=O)CCCCC(=O)OCCCCCC(C)C` the outcome was “inactive”. In the case of `CC(=O)N(c1onc(C)c1C)S(=O)(=O)c1ccc(N)cc1`, the outcome is reported as “inactive”. With `OC(CCCN1CCCCC1)(c1ccccc1)c1ccccc1` the outcome was “inactive”. For `CCn1cc(C(=O)O)c(=O)c2cc(F)c(N3CCNCC3)nc21`, the outcome was “inactive”. With `C[N+](C)(C)CCOC(N)=O` the outcome was “inactive”. In the case of `CCCOCCOCCO`, the outcome is reported as “inactive”. `CCCCCCCCCCCCCCCCBr` showed a viability change, negative = cytotoxic of -3.09% [at 15.8 µM]. In the case of `c1ccc(COCc2ccccc2)cc1`, the outcome is reported as “inactive”. Work on `CN1CCN(c2c(F)cc3c(=O)c(C(=O)O)cn4c3c2OCN4C)CC1` yielded a viability change, negative = cytotoxic of 1.7% [at 15.8 µM]. With `O=C1OCCN1/N=C/c1ccc([N+](=O)[O-])o1` the outcome was “inactive”.

Experiment: qHTS assay to identify small molecule agonists of the TGF-beta/Smad signaling pathway - cell viability counter screen (AID 1346829); note: top concentration of the series differs between compounds; nearly all actives have a fitted effect of over 45% in size
Details: SBE-bla HEK293T viability, CellTiter-Glo luminescence, 5 h; series mostly up to 76.8 µM
Procedure, shortened: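 After overnight seating at 37 C and 5% CO2, reporter cells got compounds for 5 hr and FRET substrate for 2 hr; cell viability then came from CellTiter-Glo luminescence.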
In the case of `Nc1nc(Cl)nc2c1ncn2[C@@H]1O[C@H](CO)[C@@H](O)[C@@H]1F`, the outcome is reported as “inactive”. For `CN1Cc2cc(C(=O)N3CCC(C4CCNCC4)CC3)ccc2N[C@@H](CC(=O)O)C1=O`, the outcome was “inactive”. In the case of `O=C(NCCCN1CCOCC1)c1ccc(Cl)cc1`, the outcome is reported as “inactive”. For `COc1cc2[nH]c(=O)[nH]c(=O)c2cc1OC`, the outcome was “inactive”. With `C=CC(=O)NCOCC(C)C` the outcome was “inactive”. With `CC(C)(CCl)c1ccccc1` the outcome was “inactive”. With `CC(=O)Nc1ccccc1C` the outcome was “inactive”. For `CC(CCO)CCc1ccccc1` (stereo not drawn), the outcome was “inactive”. For `CC#N`, the outcome was “inactive”. In the case of `CN1CCCN=C1/C=C/c1cccs1`, the outcome is reported as “inactive”. In the case of `COC(=O)c1cc(S(N)(=O)=O)ccc1OC`, the outcome is reported as “inactive”. With `CO[C@H]1O[C@H](CO)[C@@H](O)[C@H](O)[C@H]1O` the outcome was “inactive”. With `CCCCN(CCCC)C(=S)SSC(=S)N(CCCC)CCCC` the outcome was “inactive”. For `COC(=O)c1cc(Cl)ccc1NS(=O)(=O)C(F)(F)F`, the outcome was “inactive”. With `CC1(C)C(=O)N(Br)C(=O)N1Cl` the outcome was “inactive”. For `N#C[C@@H]1C[C@@H]2C[C@@H]2N1C(=O)[C@@H](N)C12CC3CC(CC(O)(C3)C1)C2`, the outcome was “inactive”. In the case of `CC(CCc1ccc2c(c1)OCO2)NN` (stereo not drawn), the outcome is reported as “inactive”. In the case of `Cc1nc2ccccc2s1`, the outcome is reported as “inactive”. For `Nc1ccc(S(=O)(=O)O)c(N)c1`, the outcome was “inactive”. In the case of `NC(=O)Nc1ccc(Cl)cc1`, the outcome is reported as “inactive”. For `O=Cc1c(Cl)cccc1Cl`, the outcome was “inactive”. With `CO[Si](C)(OC)OC` the outcome was “inactive”. In the case of `O=S1OCCO1`, the outcome is reported as “inactive”. In the case of `CCCOC(=O)c1ccc(N)cc1`, the outcome is reported as “inactive”. For `O=C(O)Cc1ccc(-c2ccccc2)cc1`, the outcome was “inactive”. For `OCC1CC=CCC1` (stereo not drawn), the outcome was “inactive”. Work on `C=CCCCCCCCCCCCCCCCC` yielded an activity change, negative = cytotoxicity of 3.28% [at 6.97 µM]. In the case of `C=CCOC(=O)/C=C\C(=O)OCC=C`, the outcome is reported as “inactive”. For `Cc1oncc1C(=O)Nc1ccc(C(F)(F)F)cc1`, the outcome was “inactive”. With `CC(C)CCCCCOC(=O)CCCCC(=O)OCCCCCC(C)C` the outcome was “inactive”. With `CC(=O)N(c1onc(C)c1C)S(=O)(=O)c1ccc(N)cc1` the outcome was “inactive”. With `OC(CCCN1CCCCC1)(c1ccccc1)c1ccccc1` the outcome was “inactive”. For `CCn1cc(C(=O)O)c(=O)c2cc(F)c(N3CCNCC3)nc21`, the outcome was “inactive”. In the case of `C[N+](C)(C)CCOC(N)=O`, the outcome is reported as “inactive”. For `CCCOCCOCCO`, the outcome was “inactive”. With `CCCCCCCCCCCCCCCCBr` the activity change, negative = cytotoxicity was -1.12% [at 15.8 µM]. For `c1ccc(COCc2ccccc2)cc1`, the outcome was “inactive”. For `CN1CCN(c2c(F)cc3c(=O)c(C(=O)O)cn4c3c2OCN4C)CC1`, the activity change, negative = cytotoxicity was -7.56% [at 15.8 µM]. For `O=C1OCCN1/N=C/c1ccc([N+](=O)[O-])o1`, the outcome was “inactive”.
